We go through 21 compounds from PubChem BioAssay.

A number with no mark means an inactive call. For part of these data: Entries with a potency or affinity are not part of this list. Active and inactive are the calls of the source. Unless noted, the rule behind the calls is not given here.

Test [1] in a line: antimalarial activity against Dd2 strain (AID 2302;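 active = growth inhibition above 50% at the single 2 µM test dose, taken to imply half-maximal potency below 2 µM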;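 note: 0% = DMSO untreated growth and 100% = chloroquine plus artemisinin killed control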). Particulars: P. falciparum Dd2 in RBCs, LDH growth readout, 72 h; at 2 µM; stronger effect = higher value.
Test [2] is described as follows: human hepatoma cell viability loss – ATP luminescence, cytotoxicity control for P. falciparum antimalarial project, primary screen (AID 2303;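 active = inhibition above 50%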;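 note: 0% = DMSO wells and 100% = digitonin-killed cells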). Particulars: HepG2 viability, 24-48 h, at 10 µM, stronger effect = higher value.
Test [3] deals with L-lactate dehydrogenase (Plasmodium falciparum (isolate CDC / Honduras)) (UniProt Q27743). The experiment in a line: PfLDH activity inhibition – cell lysate, 3D7 strain, counter-screen for P. falciparum growth inhibition project (AID 2304).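 Note: 0% = vehicle and 100% = reference inhibitor.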 Particulars: P. falciparum 3D7 crude extract, LDH APAD/NBT absorbance; at 2 µM; stronger effect = higher value.
Sequence of L-lactate dehydrogenase (Plasmodium falciparum (isolate CDC / Honduras)) (Q27743 whole entry, looked up): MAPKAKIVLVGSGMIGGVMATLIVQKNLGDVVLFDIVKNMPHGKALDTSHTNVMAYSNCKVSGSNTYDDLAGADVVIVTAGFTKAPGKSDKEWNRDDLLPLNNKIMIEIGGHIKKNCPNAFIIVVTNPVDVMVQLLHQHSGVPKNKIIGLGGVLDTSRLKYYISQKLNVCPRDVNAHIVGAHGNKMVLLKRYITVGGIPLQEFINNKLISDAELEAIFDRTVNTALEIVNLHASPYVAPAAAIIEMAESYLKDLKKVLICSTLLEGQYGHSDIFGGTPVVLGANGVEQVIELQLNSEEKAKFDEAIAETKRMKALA
A short description of test [4]: inhibition of 3D7 malaria parasite growth – strain 3D7 (AID 2306).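 Note: 0% = DMSO wells and 100% = chloroquine plus artemisinin control wells.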 Particulars: P. falciparum 3D7 erythrocytic growth, LDH absorbance, 72 h; at 2 µM; stronger effect = higher value.
In test [5] the target is Calcium-dependent protein kinase 1 (Plasmodium falciparum (isolate 3D7)) (UniProt P62344). Put plainly: PfCDPK1 kinase inhibitors, biochemical, TCAMS library (AID 1159585; cut-off not given, nearly all actives have IC50 up to about 0.98 µM;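 note: inhibitors leave more ATP so luminescence rises with inhibition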). Particulars: recombinant PfCDPK1, Kinase-Glo ATP depletion luminescence. On the technique in general: Kinase-Glo measures the ATP left after a reaction by luminescence.
Sequence of Calcium-dependent protein kinase 1 (Plasmodium falciparum (isolate 3D7)) (P62344 whole entry, looked up): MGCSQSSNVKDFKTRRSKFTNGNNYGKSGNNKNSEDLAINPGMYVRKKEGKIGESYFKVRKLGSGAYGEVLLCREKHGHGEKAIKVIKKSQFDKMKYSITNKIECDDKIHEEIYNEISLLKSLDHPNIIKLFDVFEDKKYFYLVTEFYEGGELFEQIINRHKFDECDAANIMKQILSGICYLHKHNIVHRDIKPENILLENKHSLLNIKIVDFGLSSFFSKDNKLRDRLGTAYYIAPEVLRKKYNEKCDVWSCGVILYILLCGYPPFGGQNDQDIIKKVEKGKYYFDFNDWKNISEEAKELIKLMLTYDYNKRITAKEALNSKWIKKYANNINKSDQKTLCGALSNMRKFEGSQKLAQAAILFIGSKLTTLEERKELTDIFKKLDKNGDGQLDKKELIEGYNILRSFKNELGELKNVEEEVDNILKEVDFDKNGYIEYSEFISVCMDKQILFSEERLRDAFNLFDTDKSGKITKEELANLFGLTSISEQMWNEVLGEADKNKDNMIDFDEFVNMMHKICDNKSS
Test [6] deals with Plasmodium falciparum protein kinase 6 (PK6, PF3D7_1337100) (UniProt Q8IDW1). Put plainly: PfPK6 kinase inhibitors, biochemical, TCAMS library (AID 1159586). Particulars: recombinant PfPK6, Kinase-Glo ATP depletion luminescence.
Sequence of Plasmodium falciparum protein kinase 6 (PK6, PF3D7_1337100) (Q8IDW1 1-305): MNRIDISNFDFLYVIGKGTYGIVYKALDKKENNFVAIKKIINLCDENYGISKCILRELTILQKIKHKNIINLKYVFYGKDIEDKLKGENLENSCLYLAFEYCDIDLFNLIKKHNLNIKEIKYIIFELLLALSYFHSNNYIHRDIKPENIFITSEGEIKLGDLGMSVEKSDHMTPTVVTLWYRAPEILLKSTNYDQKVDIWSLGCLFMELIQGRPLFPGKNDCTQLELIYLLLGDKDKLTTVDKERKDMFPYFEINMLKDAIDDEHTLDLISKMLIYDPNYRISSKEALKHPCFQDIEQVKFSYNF
For test [7], the target named is Protein kinase 7 (PK7), Plasmodium falciparum 3D7 (PF3D7_0213400) (UniProt Q7YTF7). The experiment in a line: inhibition of Plasmodium PK7 catalytic activity – biochemical, TCAMS antimalarial set, Kinase-Glo luminescence (AID 1159587). Particulars: recombinant PfPK7, Kinase-Glo ATP depletion luminescence.
Sequence of Protein kinase 7 (PK7), Plasmodium falciparum 3D7 (PF3D7_0213400) (Q7YTF7 1-343): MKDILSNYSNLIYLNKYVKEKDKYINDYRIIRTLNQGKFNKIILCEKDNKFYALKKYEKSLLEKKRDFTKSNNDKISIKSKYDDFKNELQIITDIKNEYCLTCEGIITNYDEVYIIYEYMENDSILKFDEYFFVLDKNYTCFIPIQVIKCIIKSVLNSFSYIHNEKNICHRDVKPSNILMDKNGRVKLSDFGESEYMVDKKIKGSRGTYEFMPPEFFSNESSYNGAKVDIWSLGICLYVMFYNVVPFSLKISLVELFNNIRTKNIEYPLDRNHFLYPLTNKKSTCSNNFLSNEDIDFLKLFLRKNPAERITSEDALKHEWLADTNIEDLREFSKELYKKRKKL
Test [8] deals with Calcium-dependent protein kinase 4 (Plasmodium falciparum (isolate 3D7)) (UniProt Q8IBS5). The experiment in a line: PfCDPK4 kinase inhibitors, biochemical, TCAMS library (AID 1159588; cut-off not given, nearly all actives have IC50 up to about 0.91 µM). Particulars: recombinant PfCDPK4, Kinase-Glo ATP depletion luminescence.
Sequence of Calcium-dependent protein kinase 4 (Plasmodium falciparum (isolate 3D7)) (Q8IBS5 whole entry, looked up): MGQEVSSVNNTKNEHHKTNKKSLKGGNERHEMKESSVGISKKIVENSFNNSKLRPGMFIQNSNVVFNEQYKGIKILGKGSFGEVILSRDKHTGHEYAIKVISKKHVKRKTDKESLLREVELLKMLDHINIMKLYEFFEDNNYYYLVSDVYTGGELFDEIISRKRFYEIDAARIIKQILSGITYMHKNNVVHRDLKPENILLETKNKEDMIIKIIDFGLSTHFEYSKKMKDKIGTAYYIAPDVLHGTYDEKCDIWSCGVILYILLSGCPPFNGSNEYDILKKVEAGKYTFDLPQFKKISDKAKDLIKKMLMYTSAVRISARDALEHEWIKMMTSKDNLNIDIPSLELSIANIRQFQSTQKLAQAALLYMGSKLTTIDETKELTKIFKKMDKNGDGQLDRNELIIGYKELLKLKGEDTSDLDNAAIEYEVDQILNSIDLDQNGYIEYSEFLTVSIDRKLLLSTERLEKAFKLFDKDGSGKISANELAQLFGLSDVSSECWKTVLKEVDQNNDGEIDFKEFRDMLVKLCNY

On to `O=C(Nc1ccc(OC2CCN(Cc3ccsc3)C2)c(Cl)c1)c1ccc2ncccc2c1` (stereo not drawn), for which the growth inhibition in test [1] was 10%; in test [4], 88% (active). For the same compound, the values for the inhibition in test [2] and in test [3] were 84% (active) and -1%, respectively. The outcome in test [5], in test [6], in test [7] and in test [8] was inactive.
For the compound `CN1CCN(Cc2cc3cc(NC(=O)/C=C/c4ccc(Cl)cc4)ccc3s2)CC1`, the growth inhibition in test [1] was 20%; in test [4] it was 100% (active). Moreover, the values for the inhibition in test [2] and in test [3] were 51% (active) and 2%, respectively. Besides, the result in test [5], in test [6], in test [7] and in test [8] was inactive.
Turning to `COc1cc(NC(=O)N2CCc3ccc(OCCC4CCCN4C)cc32)cc(C(F)(F)F)c1` (stereo not drawn), the growth inhibition in test [1] is 42%; in test [4], 101% (active). In addition, the inhibition (in general, the relative decrease from the control value, in per cent) in test [2] was 5%; in test [3], 3%. In addition, the outcome in test [5], in test [6], in test [7] and in test [8] was inactive.
With `CC1(C)N=C(N)N=C(N)N1OCCCOc1ccc([N+](=O)[O-])cc1`, the growth inhibition in test [1] was 80% (active); in test [4], 94% (active). Besides, the inhibition in test [2] is 68% (active); in test [3] it was 0%. Moreover, the outcome in test [5], in test [6], in test [7] and in test [8] was inactive.
`O=C(Nc1cccc([N+](=O)[O-])c1)Nc1cccc(C(F)(F)F)c1`: the figures for the growth inhibition in test [1] and in test [4] were 81% (active) and 92% (active), respectively. The values for the inhibition in test [2] and in test [3] were 0% and -8%, respectively. Further, the outcome in test [5], in test [6], in test [7] and in test [8] was inactive.
For `CCN1CCN(c2cc(C)c3cc(NC(=O)c4ccc(OC)c(OC)c4)ccc3n2)CC1`, the figures for the growth inhibition in test [1] and in test [4] were 23% and 90% (active), respectively. Moreover, the inhibition in test [2] is 28%; in test [3], 1%. The result in test [5], in test [6], in test [7] and in test [8] was inactive.
On to `CC(=O)N1N=C(c2ccccc2)Sc2c1nc(-c1ccc(Cl)cc1)n2C(C)=O`, for which the growth inhibition in test [1] was 18%; in test [4] it was 94% (active). In addition, the values for the inhibition in test [2] and in test [3] were -1% and 0%, respectively. The outcome in test [5], in test [6], in test [7] and in test [8] was inactive.
Regarding `O=C(Nc1ccc(-c2ccc(-c3nc4ccccc4[nH]3)s2)cc1)Nc1ccc(Cl)c(Cl)c1`, the growth inhibition in test [1] was 99% (active); in test [4], 102% (active). The inhibition was 89% (active) in test [2] and 2% in test [3]. Further, the result in test [5], in test [6], in test [7] and in test [8] was inactive.
As to `CC(C)(C)c1ccc(S(=O)(=O)Nc2ccccc2Cn2nc(N3CCNCC3)ccc2=O)cc1`, the growth inhibition was 97% (active) in test [1] and 98% (active) in test [4]. Further, the inhibition in test [2] is -5%; in test [3], 2%. The outcome in test [5], in test [6], in test [7] and in test [8] was inactive.
On to `CCN(CC)CCN(Cc1ccc(-c2ccc(C(F)(F)F)cc2)cc1)C(=O)CN1C(CCc2cccc(F)c2F)=NS(=O)(=O)c2ccccc21`, for which the growth inhibition in test [1] is 49%; in test [4] it was 101% (active). For the same compound, the values for the inhibition in test [2] and in test [3] were 36% and -1%, respectively. Besides, the outcome in test [5], in test [6], in test [7] and in test [8] was inactive.
Take `CCCCN1CCN(c2cc(NS(=O)(=O)c3ccc(C(=O)Nc4ccc(C(F)(F)F)cc4)cc3)ccc2OC)CC1`: the growth inhibition is 20% in test [1] and 99% (active) in test [4]. The inhibition in test [2] is 17%; in test [3] it was -3%. Besides, the result in test [5], in test [6], in test [7] and in test [8] was inactive.
On to `CN(C)CCOc1cc(NC(=O)/C=C/c2cccc3ccccc23)ccc1I`, for which the growth inhibition in test [1] is 7%; in test [4], 98% (active). Further, the inhibition is 55% (active) in test [2] and 0% in test [3]. Moreover, the outcome in test [5], in test [6], in test [7] and in test [8] was inactive.
As for `NC(Cc1cccc(I)c1)C(=O)NCC1CCCO1` (stereo not drawn), the growth inhibition in test [1] is 50% (active); in test [4] it was 98% (active). Besides, the inhibition in test [2] is 52% (active); in test [3], 1%. The result in test [5], in test [6], in test [7] and in test [8] was inactive.
In the case of `CC1CCCCN1CCCNc1nc(NCc2ccccc2)c2ccccc2n1` (stereo not drawn), the growth inhibition in test [1] is 14%; in test [4] it was 95% (active). In addition, the inhibition is 24% in test [2] and 0% in test [3]. The outcome in test [5], in test [6], in test [7] and in test [8] was inactive.
In the case of `Cc1ccc(N2CCN(C(=O)c3cccc(-c4cncc5nc(-c6ccco6)n(C)c45)c3)CC2)nc1`, the growth inhibition in test [1] is 91% (active); in test [4], 94% (active). Moreover, the results for the inhibition in test [2] and in test [3] were -13% and -1%, respectively. Besides, the outcome in test [5], in test [6], in test [7] and in test [8] was inactive.
On to `CCN(CC)CCCN(CCCN(CC)CC)c1cc(C)nc(Nc2ccc3cc(Br)ccc3c2)n1`, for which the growth inhibition is 73% (active) in test [1] and 100% (active) in test [4]. For the same compound, the inhibition in test [2] was 12%; in test [3], 3%. The outcome in test [5], in test [6], in test [7] and in test [8] was inactive.
For the compound `Cc1cc(NCCC(=O)NCCOc2ccccc2)nc(NCCc2ccc(F)cc2)n1`, the growth inhibition was 4% in test [1] and 97% (active) in test [4]. Moreover, the inhibition is 14% in test [2] and 2% in test [3]. In addition, the outcome in test [5], in test [6], in test [7] and in test [8] was inactive.
`CCn1c(-c2nonc2N)nc2c(C#CC(C)(C)O)ncc(OCCNCCc3ccc(OC)cc3)c21`: the growth inhibition was 44% in test [1] and 91% (active) in test [4]. Also, the inhibition in test [2] is 4%; in test [3] it was -7%. Besides, the result in test [5], in test [6], in test [7] and in test [8] was inactive.
Turning to `CC1(C)Cc2c([nH]c3ccccc23)C(CCCCCCCCC2=NC(C)(C)Cc3c2[nH]c2ccccc32)=N1`, the growth inhibition in test [1] was 88% (active); in test [4], 99% (active). Also, the inhibition in test [2] is 100% (active); in test [3], -1%. In addition, the outcome in test [5], in test [6], in test [7] and in test [8] was inactive.
In the case of `O=c1[nH]c2c(cc1CNC1CCCCC1)c(-c1cccc(F)c1)nn2-c1ccccc1`, the growth inhibition in test [1] was 89% (active); in test [4] it was 95% (active). In addition, the inhibition is 6% in test [2] and 7% in test [3]. For the same compound, the result in test [5], in test [6], in test [7] and in test [8] was inactive.
On to `COc1cc2nc(NCCc3cccc(Cl)c3)nc(NCc3ccccc3)c2cc1OC`, for which the growth inhibition in test [1] and in test [4] was 101% (active) each time. In addition, the values for the inhibition in test [2] and in test [3] were 97% (active) and 0%, respectively. Further, the result in test [5], in test [6], in test [7] and in test [8] was inactive.
